# PubChem BioAssay (EPA / NIEHS)
# Results filed as inconclusive are left out. Calls of active or inactive are those of the source. How the source made its calls, unless noted: active means hit-call score of the fitted dose curve at least 0.9, where 1 is the maximum; inconclusive means response in the unintended direction; inactive means score below 0.9.
# Experiments:
# [1] = TOX21_p53_BLA_p2_viability: Viability Assessment in the Tox21 HCT-116 p53 Agonism Beta-lactamase Assay, Phase 2 (AID 2283591);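 further: actives lower the ATP signal meaning cytotoxicity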
# Method in brief: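 HCT-116 p53-bla cells (4000/well) rested 5 h at 37C, then received compounds in DMSO (217-fold dilution) for 16 h at 37C, 5% CO2. After the CCF4 read, CellTiter-Glo was added; ATP luminescence was read after 30 min at room temperature.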
# [2] = target: Cellular tumor antigen p53 (Homo sapiens) (UniProt P04637); experiment: TOX21_p53_BLA_p2_ratio: Tox21 HCT-116 p53 Agonism Beta-lactamase Assay, Ratio, Phase 2 (AID 2283592)
# Method in brief: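 HCT-116 cells with p53-responsive beta-lactamase reporter, 4000 cells/well, preincubated 5 h, then compound in DMSO (217-fold dilution) for 16 h at 37C. CCF4-AM substrate 2 h at room temperature; 460/530 nm emission ratio fitted upward versus DMSO.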
# [3] = target: Cellular tumor antigen p53 (Homo sapiens) (UniProt P04637); experiment: TOX21_p53_BLA_p3_ratio: Tox21 HCT-116 p53 Agonism Beta-lactamase Assay, Ratio, Phase 3 (AID 2283596)
# Method in brief: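 HCT116 p53-bla cells (4000/well) given compound in DMSO (217-fold dilution) after 5 h, incubated 16 h at 37C. CCF4-AM substrate 2 h at room temperature; 460/530 nm emission ratio, gain fitted against DMSO.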
# [4] = TOX21_p53_BLA_p4_viability: Viability Assessment in the Tox21 HCT-116 p53 Agonism Beta-lactamase Assay, Phase 4 (AID 2283597);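 further: hits lower the luminescence signal meaning cytotoxicity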
# Method in brief: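 HCT-116 p53-bla cells, 4000/well, dosed after 5 h attachment and incubated 16 h at 37 °C, 5% CO2. Viability from CellTiter-Glo ATP luminescence after 30 min at room temperature, taken after the beta-lactamase read; loss of signal indicates cytotoxicity.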
# [5] = target: Cellular tumor antigen p53 (Homo sapiens) (UniProt P04637); experiment: TOX21_p53_BLA_p5_ratio: Tox21 HCT-116 p53 Agonism Beta-lactamase Assay, Ratio, Phase 5 (AID 2283599)
# Method in brief: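 HCT-116 cells carrying a p53-inducible beta-lactamase reporter were seeded at 4000 cells/well and dosed after 5 h with compound in DMSO (217-fold dilution). After 16 h at 37C, CCF4-AM substrate was added for 2 h, and the 460/530 nm emission ratio was scored as gain-of-signal versus DMSO.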
# [6] = TOX21_p53_BLA_p5_viability: Viability Assessment in the Tox21 HCT-116 p53 Agonism Beta-lactamase Assay, Phase 5 (AID 2283600)
# Method in brief: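 HCT-116 p53 beta-lactamase reporter cells, 4000/well, were exposed to compound (pin transfer, 217-fold dilution) for 16 hours at 37C. Cellular ATP was read by CellTiter-Glo luminescence after 30 min at room temperature.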
# [7] = target: Cellular tumor antigen p53 (Homo sapiens) (UniProt P04637); experiment: TOX21_p53_BLA_p4_ratio: Tox21 HCT-116 p53 Agonism Beta-lactamase Assay, Ratio, Phase 4 (AID 2283601)
# Method in brief: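 HCT116 cells carrying an inducible beta-lactamase reporter were plated at 4000 cells/well, rested 5 h, then exposed to compounds in DMSO (217-fold dilution) for 16 h at 37C. CCF4-AM substrate was loaded 2 h at room temperature; 460/530 nm emission ratio scored gain-of-signal versus DMSO.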
# PGR (gene 5241) [8] = target: PGR (gene 5241) (UniProt P06401); experiment: TOX21_PR_BLA_Followup_Antagonist_ratio: Tox21 HEK293 Progesterone Receptor (PR) Antagonism Beta-lactamase Follow-Up Assay, Ratio (AID 2283934);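 further: PR-UAS-bla HEK293T cells stimulated with 1 nM R5020 agonist for 16 hr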
# Method in brief: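 Antagonist mode used 1 nM R5020 (final) as agonist on a beta-lactamase reporter line in HEK293T cells. Activity was taken from the substrate cleavage ratio after 16 hr exposure.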
# [9] = TOX21_PR_BLA_Followup_Agonist_viability: Viability Assessment in the Tox21 HEK293 Progesterone Receptor (PR) Agonism Beta-lactamase Follow-Up Assay (AID 2283935);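 further: signal loss means lower viability so actives are cytotoxic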
# Method in brief: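 Multiplexed viability counter-screen: ATP-coupled luciferase signal measured after 30 min at room temperature, following 16 hr compound treatment of PR-UAS-bla HEK293T cells grown in charcoal-stripped serum.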
# [10] = TOX21_PR_BLA_Followup_Antagonist_viability: Viability Assessment in the Tox21 HEK293 Progesterone Receptor (PR) Antagonism Beta-lactamase Follow-Up Assay (AID 2283936);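 further: hits lower the luminescence signal meaning cytotoxicity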
# Method in brief: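 PR-UAS-bla HEK293T cells (3,000/well, 2% charcoal-stripped FBS) given compound plus R5020 agonist, 16 h at 37C. CellTiter-Glo added after bla read, 30 min at room temperature; luminescence loss indicates cytotoxicity.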
# PGR (gene 5241) [11] = target: PGR (gene 5241) (UniProt P06401); experiment: TOX21_PR_LUC_Followup_Antagonist: Tox21 HEK293 Progesterone Receptor (PR) Antagonism Luciferase Follow-Up Assay (AID 2283938);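 further: curve fitted upward as signal gain over DMSO baseline despite antagonist label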
# Method in brief: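 HEK293-PR-A-luc cells, 3,000/well, preincubated 5 h at 37C before compound addition in DMSO; 16 h compound exposure at 37C. ONE-Glo luciferase luminescence read after 30 min at room temperature, fitted relative to DMSO baseline.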
# [12] = CCTE_Harrill_HTTr_Viability_MCF7: CCTE's 6-hour Cell Viability Assessment for the High-Throughput Transcriptomics (HTTr) Platform, in MCF-7 cells cultured in DMEM + 10% fetal bovine serum, Harrill Lab (AID 2284010; active means hit-call score of the fitted dose curve at least 0.9, where 1 is the maximum; inactive means score below 0.9)
# Method in brief: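 Viability measured through PI dye exclusion by high-content imaging at 6 h post-dosing.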
# [13] = CCTE_Harrill_HTTr_Apoptosis_MCF7: CCTE's 6-hour Apoptosis Assessment for the High-Throughput Transcriptomics (HTTr) Platform, in MCF-7 cells cultured in DMEM + 10% fetal bovine serum, Harrill Lab (AID 2284011; active means hit-call score of the fitted dose curve at least 0.9, where 1 is the maximum; inactive means score below 0.9)
# Method in brief: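 MCF-7 cells in DMEM + 10% FBS exposed 6 h to chemicals over an eight-point dilution series. Caspase-3/7 activation imaged by high-content CellEvent Green staining; fitted bidirectionally versus DMSO.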
# [14] = CCTE_Harrill_HTTr_CellCount_MCF7: CCTE's Cell Proliferation Assessment for the High-Throughput Transcriptomics (HTTr) Platform, Harrill Lab (AID 2284012);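 further: count of Hoechst-stained nuclei per well by high-content imaging in MCF-7 cells; intended direction is loss of nuclei count meaning fewer cells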
# Method in brief: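 Nuclei counting (Hoechst, high content imaging) in MCF-7 after a 6 h treatment at eight concentrations. Activity fitted bidirectionally, DMSO as negative control.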
# [15] = target: Estrogen receptor (Homo sapiens) (UniProt P03372); experiment: CCTE_Deisenroth_AIME_96WELL_LUC_Active: CCTE's 96-well Estrogen Receptor Transactivation Assay with AIME metabolic competence (ERTA luciferase; metabolism positive), Deisenroth Lab (AID 2284023)
# Method in brief: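 Chemicals pre-incubated 2 h with alginate-immobilized phenobarbital/beta-naphthoflavone-induced male Sprague Dawley rat liver S9, then medium transferred to VM7Luc4E2 cells for 24 h luciferase read-out. 10-point series 0.002 - 200 uM; fitted relative to 17beta-estradiol.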
# [16] = target: Estrogen receptor (Homo sapiens) (UniProt P03372); experiment: CCTE_Deisenroth_AIME_96WELL_LUC_Inactive: CCTE's 96-well Estrogen Receptor Transactivation Assay without AIME metabolic competence (ERTA luciferase; metabolism negative), Deisenroth Lab (AID 2284025)
# Method in brief: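 VM7Luc4E2 breast cells, luciferase read 24 h after dosing with medium pre-incubated 2 h on alginate-water lids (metabolism negative). 10-point series 0.002–200 uM, single technical replicate, n≥4; fit relative to 17beta-estradiol.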
# [17] = TOX21_PR_LUC_Followup_Antagonist_viability: Viability Assessment in the Tox21 HEK293 Progesterone Receptor (PR) Antagonism Luciferase Follow-Up Assay (AID 2283940)
# Method in brief: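 Cellular ATP, measured with luciferase-coupled CellTiter-Glo, served as the viability endpoint after HEK293-PR-A-luc cells were exposed to test compounds for 16 h at 37C.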
# [18] = TOX21_PR_LUC_Followup_Agonist_viability: Viability Assessment in the Tox21 HEK293 Progesterone Receptor (PR) Agonism Luciferase Follow-Up Assay (AID 2283941);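 further: loss of signal means cytotoxicity so actives lower viability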
# Method in brief: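 Luminescent ATP quantitation (CellTiter-Glo) serves as the read-out; a drop flags cytotoxic compounds. Cells are HEK293-PR-A-luc grown in 10% charcoal-stripped FBS, plated 3,000/well, and exposed to compound for 16 h.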
# Chain of Cellular tumor antigen p53 (Homo sapiens) (P04637 whole entry, looked up): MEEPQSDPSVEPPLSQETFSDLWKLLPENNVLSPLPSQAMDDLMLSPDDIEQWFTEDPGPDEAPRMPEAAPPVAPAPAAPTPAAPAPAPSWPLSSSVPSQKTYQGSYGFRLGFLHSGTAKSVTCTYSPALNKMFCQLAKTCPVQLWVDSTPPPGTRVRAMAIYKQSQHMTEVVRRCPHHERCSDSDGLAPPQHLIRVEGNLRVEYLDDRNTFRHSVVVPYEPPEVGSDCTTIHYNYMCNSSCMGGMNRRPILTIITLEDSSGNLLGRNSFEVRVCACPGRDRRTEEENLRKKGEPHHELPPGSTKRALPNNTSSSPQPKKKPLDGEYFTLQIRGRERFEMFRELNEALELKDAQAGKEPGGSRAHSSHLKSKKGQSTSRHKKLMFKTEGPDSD
# Chain of PGR (gene 5241) (P06401 whole entry, looked up): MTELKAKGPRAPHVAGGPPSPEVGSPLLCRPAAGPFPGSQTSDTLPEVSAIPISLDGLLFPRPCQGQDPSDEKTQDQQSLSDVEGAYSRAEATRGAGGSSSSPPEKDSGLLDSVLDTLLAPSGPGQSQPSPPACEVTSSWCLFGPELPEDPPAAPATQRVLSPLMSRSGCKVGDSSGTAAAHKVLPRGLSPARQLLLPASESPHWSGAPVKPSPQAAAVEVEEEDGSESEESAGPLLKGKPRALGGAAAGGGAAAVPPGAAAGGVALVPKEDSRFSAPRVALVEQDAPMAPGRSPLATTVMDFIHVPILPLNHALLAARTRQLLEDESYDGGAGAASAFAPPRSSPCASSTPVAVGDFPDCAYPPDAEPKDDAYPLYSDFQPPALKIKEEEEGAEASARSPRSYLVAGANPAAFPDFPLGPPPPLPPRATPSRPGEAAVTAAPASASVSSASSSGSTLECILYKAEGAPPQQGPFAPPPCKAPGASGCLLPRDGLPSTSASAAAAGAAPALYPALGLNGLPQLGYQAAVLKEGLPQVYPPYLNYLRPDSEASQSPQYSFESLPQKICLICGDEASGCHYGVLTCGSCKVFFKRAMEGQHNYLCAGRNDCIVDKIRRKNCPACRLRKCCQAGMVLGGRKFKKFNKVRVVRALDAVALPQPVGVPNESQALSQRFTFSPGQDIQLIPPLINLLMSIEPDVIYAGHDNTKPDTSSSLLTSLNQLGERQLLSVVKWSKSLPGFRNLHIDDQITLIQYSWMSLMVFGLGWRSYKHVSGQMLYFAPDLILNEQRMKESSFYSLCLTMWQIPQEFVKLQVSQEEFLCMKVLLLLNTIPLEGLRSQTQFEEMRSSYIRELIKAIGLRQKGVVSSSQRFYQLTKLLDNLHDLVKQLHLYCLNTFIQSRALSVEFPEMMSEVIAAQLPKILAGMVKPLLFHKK
# Chain of Estrogen receptor (Homo sapiens) (P03372 whole entry, looked up): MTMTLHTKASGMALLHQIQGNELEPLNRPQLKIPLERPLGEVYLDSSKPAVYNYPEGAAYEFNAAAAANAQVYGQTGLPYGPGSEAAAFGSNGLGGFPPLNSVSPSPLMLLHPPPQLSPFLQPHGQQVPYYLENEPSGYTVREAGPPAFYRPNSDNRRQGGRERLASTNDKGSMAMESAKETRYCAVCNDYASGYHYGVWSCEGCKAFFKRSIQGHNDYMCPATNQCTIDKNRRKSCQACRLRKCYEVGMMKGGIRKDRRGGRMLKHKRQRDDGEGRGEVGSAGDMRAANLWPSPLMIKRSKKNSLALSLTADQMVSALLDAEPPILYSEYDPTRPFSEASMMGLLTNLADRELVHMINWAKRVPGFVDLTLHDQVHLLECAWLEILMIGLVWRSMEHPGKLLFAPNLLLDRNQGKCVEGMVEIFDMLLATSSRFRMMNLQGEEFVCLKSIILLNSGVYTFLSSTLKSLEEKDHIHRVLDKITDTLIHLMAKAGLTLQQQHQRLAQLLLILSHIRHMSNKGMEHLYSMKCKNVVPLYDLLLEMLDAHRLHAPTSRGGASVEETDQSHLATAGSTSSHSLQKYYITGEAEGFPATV
compound,measurement,setting,value
CCCCCCCCCCCCCCCCCCCCCC(=O)Nc1ccn([C@@H]2O[C@H](CO)[C@@H](O)[C@@H]2O)c(=O)n1,outcome,[1],inactive
same,AC50,[2],19 µM (active)
same,AC50,[3],23 µM (active)
same,outcome,[4],inactive
same,outcome,[5],inactive
same,outcome,[6],inactive
same,AC50,[7],14.3 µM (active)
Clc1ccc2n[nH]nc2c1,outcome,[1],inactive
same,outcome,[2],inactive
same,outcome,[3],inactive
same,outcome,[4],inactive
same,AC50,[5],55.7 µM (active)
same,outcome,[6],inactive
same,outcome,[7],inactive
COc1cc(C(=O)NS(=O)(=O)c2ccccc2C)ccc1Cc1cn(C)c2ccc(NC(=O)OC3CCCC3)cc12,AC50,[1],14.2 µM (active)
same,AC50,[2],7.01 µM (active)
same,AC50,[3],8.2 µM (active)
same,AC50,[4],8.18 µM (active)
same,AC50,[5],12.9 µM (active)
same,AC50,[6],10.1 µM (active)
same,AC50,[7],9.98 µM (active)
O=[N+]([O-])c1ccc2c(c1)Cc1ccccc1-2,outcome,[1],inactive
same,outcome,[2],inactive
same,outcome,[3],inactive
same,outcome,[4],inactive
same,outcome,[5],inactive
same,outcome,[6],inactive
same,outcome,[7],inactive
same,AC50,PGR (gene 5241) [8],25 µM (active)
same,outcome,[9],inactive
same,outcome,[10],inactive
same,AC50,PGR (gene 5241) [11],31 µM (active)
same,outcome,[12],inactive
same,outcome,[13],inactive
same,outcome,[14],inactive
same,outcome,[15],inactive
same,AC50,[16],26.8 µM (active)
O=C1O[C@H](CO)[C@@H](O)[C@H](O)[C@H]1O,outcome,[1],inactive
same,outcome,[2],inactive
same,outcome,[3],inactive
same,outcome,[4],inactive
same,outcome,[5],inactive
same,outcome,[6],inactive
same,outcome,[7],inactive
OCC(O)[C@@H](O)[C@H](O)[C@H](O)CO[C@H]1O[C@H](CO)[C@@H](O)[C@H](O)[C@H]1O (stereo partly specified),outcome,[1],inactive
same,outcome,[2],inactive
same,outcome,[3],inactive
same,outcome,[4],inactive
same,outcome,[5],inactive
same,outcome,[6],inactive
same,outcome,[7],inactive
CC(C)[N+]1(C)[C@@H]2CC[C@H]1CC(OC(=O)C(CO)c1ccccc1)C2 (stereo partly specified),outcome,[1],inactive
same,outcome,[2],inactive
same,outcome,[3],inactive
same,outcome,[4],inactive
same,outcome,[5],inactive
same,outcome,[6],inactive
same,outcome,[7],inactive
C[C@@H](O)[C@H](N)C(=O)O,outcome,[1],inactive
same,outcome,[2],inactive
same,outcome,[3],inactive
same,outcome,[4],inactive
same,outcome,[5],inactive
same,outcome,[6],inactive
same,outcome,[7],inactive
CC1(C)CCC(C)(C)c2cc(NC(=O)c3ccc(C(=O)O)cc3)ccc21,AC50,[1],36.6 µM (active)
same,outcome,[2],inactive
same,AC50,[3],39.1 µM (active)
same,AC50,[4],36.1 µM (active)
same,AC50,[5],44.2 µM (active)
same,AC50,[6],43.5 µM (active)
same,AC50,[7],44.7 µM (active)
same,outcome,PGR (gene 5241) [8],inactive
same,outcome,[9],inactive
same,outcome,PGR (gene 5241) [11],inactive
same,outcome,[17],inactive
same,outcome,[18],inactive
O=C(Nc1ccc([N+](=O)[O-])cc1)Nc1ccc([N+](=O)[O-])cc1,outcome,[1],inactive
same,outcome,[2],inactive
same,outcome,[3],inactive
same,outcome,[4],inactive
same,outcome,[5],inactive
same,outcome,[6],inactive
same,outcome,[7],inactive
O=C=Nc1ccc(Cc2ccc(N=C=O)cc2)cc1,outcome,[1],inactive
same,outcome,[2],inactive
same,outcome,[3],inactive
same,outcome,[4],inactive
same,outcome,[5],inactive
same,outcome,[6],inactive
same,outcome,[7],inactive
